The entries come from a sample that favours hits as a whole.
MARV entry inh: Marburg virus entry inhibition; Marburg virus pseudotyped entry inhibition, cell reporter; Potency, µM (doses to about 37.8 µM), for inactives: at the top dose activity change, negative = inhibition, hits mostly inhibitors; AID 540276; hit rate 1.8% among 300,000; calls by dose curve; tested in HEK293 cells; note: potency is the fitted concentration of half-maximal effect; % is set by controls: 0 for no effect and ±100 for the full control effect
Shiga toxin inh: blocks Shiga toxin action in Vero cells. Vero cells, Shiga toxin protein synthesis inhibition reporter. inhibition, % at 38.7 µM. hit rate 9.2% among 290,000; in the data active = inhibition mostly above about 28%, no sharp cut-off; inactive = mostly below about 43%; note: 0% is about no effect
Cycloheximide cs: affects cycloheximide protein synthesis inhibition readout, counter-screen; cell reporter, cycloheximide protein synthesis inhibition counterscreen; max response, %; hit rate 12% among 300,000; AID 2314; in the data active = max response mostly above about 13%, no sharp cut-off; inactive = mostly below about 14%; note: read at 38.3 µM for the half of the compounds with a filed dose; 0% is about no effect
AMA1-RON2 inh: AMA1-RON2 (P. falciparum) interaction inhibition; AlphaScreen AMA1-biotinylated RON2 peptide binding; Potency, µM (top dose mostly 58.2 µM), inactives show at the highest dose activity change, negative = inhibition, hits mostly inhibitors; AID 720542; hit rate 0.2% among 360,000; active = well fitted inhibition curve with a large enough effect; inconclusive = small, poorly fitted or top-dose-only effect; inactive = no such curve, though single readings can be large or run the other way;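 note: potency is the fitted concentration of half-maximal effect; 0% = vehicle wells and -100% = peptide control; nearly all actives have a fitted effect of over 45% in size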
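AMA1 (3D7) with his tag at 25 nM final met compounds first, then biotinylated RON2 peptide at 25 nM; detection used donor plus acceptor beads, 10 µg/mL apiece, read by AlphaScreen after 30 min at room temperature.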
Lassa entry inh: Lassa virus entry inhibition; hit rate 1.2% among 300,000; Potency, µM (doses to about 37.9 µM), for the others: top-dose activity change, negative = inhibition, actives largely listed as inhibitors; Lassa virus pseudotype entry inhibition, cell reporter; calls by dose curve; tested in HEK293 cells; note: potency is the fitted concentration of half-maximal effect; % is set by controls: 0 for no effect and ±100 for the full control effect; nearly all actives have a fitted effect of over 50% in size
Starred values were filed as active, the others as inactive; ? = inconclusive; . = no result shown; [ ] = remark or other dose.

SMILES	MARV entry inh	Shiga toxin inh	Cycloheximide cs	AMA1-RON2 inh	Lassa entry inh
O=C(O)CCCC(=O)Nc1cccc([N+](=O)[O-])c1	1.9%[46.1 µM]	-8.9	-7.9	16.9%	?
CN1CCN(S(=O)(=O)c2ccc(NC(=O)c3ccc([N+](=O)[O-])cc3)cc2)CC1	?	.	.	-0.7%	28.9%[46.1 µM]
Cn1c(=O)n(C)c2cc(N3CCOCC3)c(NS(=O)(=O)c3ccc(Br)cc3)cc21	20.3%[46.1 µM]	.	.	.	-7.6%[46.1 µM]
COc1ccccc1-c1cc(C(=O)NC(C)C)no1	?	83.0*	33.9*	-6.6%	?
COc1cc(NC(=O)c2cc(OC)c(OC)c(OC)c2)ccc1NC(=O)c1cccs1	-17.5%	-42.1	0.6	-22.0%	-27.0%
CC(=O)N(O)C/C=C/c1cccc(Oc2ccccc2)c1	.	3.1	24.8	.	.
CCc1ccccc1N(CC)C(=O)C(=O)Nc1ccc2nc3n(c(=O)c2c1)CCCCC3	3.9%[46.1 µM]	.	.	.	?
Cn1cc(CNC(=O)c2sc3cccc(Cl)c3c2Cl)cn1	0.0%	-0.9	-2.7	-15.0%	-0.4%
Cc1[nH]c2ccccc2c1C(=O)CSc1ccccc1	?	3.6	28.5*	4.8%	6.9%
Cc1nn(-c2ccccc2)c(C)c1NC(=O)COc1ccc([N+](=O)[O-])cc1	?	.	.	9.4%	-16.7%
COc1ccccc1NS(=O)(=O)c1cccc(NC(=O)Nc2ccccc2)c1	?	-2.9	-1.3	3.8%	14.6µM*
Cc1ccc(-c2nc(CN(C)C3CCOC3)c(C)o2)s1 (stereo not given)	-23.7%[46.1 µM]	46.7	25.4*	3.0%	25.1%[46.1 µM]
CC(C)(C)N(Cc1ccccc1)C(=O)CN1C(=O)c2ccccc2C1=O	-6.4%[46.1 µM]	54.7*	38.3*	1.5%	17.4%[46.1 µM]
CCN(CC)CCN(C(=O)c1ccc2ccccc2c1)c1nc2ccc(F)cc2s1	?	51.2*	8.9	20.3%	8.7%[46.1 µM]
O=C(Cc1ccc([N+](=O)[O-])cc1)NCc1ccccc1Cl	27.8%	12.6	-1.5	1.3%	-2.0%
Cc1c(C#N)c(N)c(C(=O)c2ccccc2)n1Cc1ccccc1	-1.9%[46.1 µM]	-21.2	-0.8	-3.2%	-7.3%
C#CCNC(=O)C1=C[C@@H](c2ccc(Br)cc2)C[C@@H](OCCCCO)O1	.	35.4*	13.3*	-4.7%	.
CC(=O)c1cccc(OCc2cc(C(=O)N3C[C@H]4CC[C@H]3C4)no2)c1	.	82.0*	50.3*	25.8%	.
COc1ccc(OCCNc2cc(N3CCOCC3)ccc2[N+](=O)[O-])cc1	?	-11.7	13.0	-16.0%	-13.6%
COc1ccc2cc3cc(C(=O)N4CCN(c5ccccc5)CC4)oc3nc2c1	10.7%	-9.8	-6.2	-2.7%	-9.6%
CC(=O)c1ccc(NC(=O)c2nc(-c3ccccc3)n(-c3ccccc3)n2)cc1	-2.3%[46.1 µM]	.	.	.	-0.2%[46.1 µM]
Cc1cccc(OCC(=O)Nc2ccc3c(c2)OCCO3)c1	2.4%[46.1 µM]	111.4*	61.8*	-15.7%	?
Cc1ccc(C(=O)/C=C/c2cn(CN3CCN(C)CC3)c3ccccc23)cc1	?	85.4*	34.7*	3.0%	-3.6%
CCOC(=O)c1cnc(SCC(=O)c2ccc(Cl)cc2)nc1N	9.6%[46.1 µM]	-4.1	9.5	-6.7%	-1.8%
CCCNC(=O)C1(C)CCN(C(=O)Cc2ccc3ccccc3c2)C1 (stereo not given)	.	.	.	-1.6%	.
SMILES	MARV entry inh	Shiga toxin inh	Cycloheximide cs	AMA1-RON2 inh	Lassa entry inh
CCn1c(C)nc2cc(C(=O)N/N=C/c3ccccc3)ccc21	10.3%[46.1 µM]	94.2*	34.1*	-2.3%	8.9%
O=C(CN1CCN(c2ccccc2O)CC1)Nc1cc(S(=O)(=O)N2CCCC2)ccc1Cl	.	.	.	15.4%	.
COc1ccc(C2C(C(=O)c3ccccc3)N3c4ccccc4C=CC3C2[N+](=O)[O-])cc1 (stereo not given)	-29.0%[46.1 µM]	24.2	22.4*	3.4%	-10.3%
O=C(NCC1OCCc2ccccc21)c1cc(COc2c(F)cccc2F)on1 (stereo not given)	?	49.3*	34.6*	-15.9%	?
O=C(CSc1ncc(S(=O)(=O)c2ccc(Cl)cc2)c(=O)[nH]1)Nc1ccc2c(c1)OCCO2	1.8%[46.1 µM]	.	.	.	.
Cc1c(C)n(CCCN(C)C)c2ncnc(NCc3ccccc3)c12	?	26.3	-1.9	?	21.1%[46.1 µM]
CC1(C)Cc2c(cnn2-c2ccc(F)cc2)C(NC(=O)CCN2CCCC2=O)C1 (stereo not given)	.	46.8*	30.1*	0.0%	.
CCOc1ccc(NC(=O)C(=S)NC2CCCCC2)cc1	?	36.9	22.5*	33.1%	14.7%
CCc1cc(=O)oc2cc(OCc3ccc(C(=O)O)o3)ccc12	.	27.7	15.0*	-2.1%	.
CCOc1ccc(-c2cc(C(=O)Nc3ccc4c(c3)OCCO4)c3ccccc3n2)cc1	?	52.5*	22.8*	-0.6%	-15.3%
CCOC(=O)c1snc(-c2ccc(F)cc2)c1N	?	102.6*	35.4*	1.5%	7.6%
CC(C)(C)OC(=O)N1CCC(CC2CC(c3ccc(Cl)cc3)=NO2)(C(=O)NCC2CCCCC2)CC1 (stereo not given)	.	46.6*	32.1*	12.8%	.
Clc1ccccn1	.	.	.	11.1%	.
